The values that follow come from PubChem BioAssay.

The source made the active and inactive calls. Unless noted, the rule behind the calls is not given here.

A short description of assay [1]: compounds binding Alexa647 anti-His antibody – biochemical, small-molecule microarray, 635 nm fluorescence, artefact control for SMM control protein annotation, primary screen (AID 1128).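 Note: score merges feature fluorescence with signal-to-noise for each printed compound spot.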 The settings on record: higher = more signal.
Assay [2] deals with Human papillomavirus type 1a E7 protein (residues 1-88). Description: HPV1a E7 small-molecule binders, primary screen, biochemical, small-molecule microarray, residues 1-88, 635 nm (AID 1129). As to conditions: small-molecule microarray binding, fluorescence 635 nm; higher = more signal.
Assay [3] deals with Focal adhesion kinase 1 (Homo sapiens) (UniProt Q05397). Description: PTK2 protein binding on printed compound slides – biochemical, small-molecule microarray, 635/667 nm fluorescence, BSA, DTT, primary screen (AID 1130).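 Note: composite of spot emission at 667 nm and signal to noise over triplicate slides.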 As to conditions: 635 nm fluorescence, higher = more signal.
Sequence of Focal adhesion kinase 1 (Homo sapiens) (Q05397 whole entry, looked up): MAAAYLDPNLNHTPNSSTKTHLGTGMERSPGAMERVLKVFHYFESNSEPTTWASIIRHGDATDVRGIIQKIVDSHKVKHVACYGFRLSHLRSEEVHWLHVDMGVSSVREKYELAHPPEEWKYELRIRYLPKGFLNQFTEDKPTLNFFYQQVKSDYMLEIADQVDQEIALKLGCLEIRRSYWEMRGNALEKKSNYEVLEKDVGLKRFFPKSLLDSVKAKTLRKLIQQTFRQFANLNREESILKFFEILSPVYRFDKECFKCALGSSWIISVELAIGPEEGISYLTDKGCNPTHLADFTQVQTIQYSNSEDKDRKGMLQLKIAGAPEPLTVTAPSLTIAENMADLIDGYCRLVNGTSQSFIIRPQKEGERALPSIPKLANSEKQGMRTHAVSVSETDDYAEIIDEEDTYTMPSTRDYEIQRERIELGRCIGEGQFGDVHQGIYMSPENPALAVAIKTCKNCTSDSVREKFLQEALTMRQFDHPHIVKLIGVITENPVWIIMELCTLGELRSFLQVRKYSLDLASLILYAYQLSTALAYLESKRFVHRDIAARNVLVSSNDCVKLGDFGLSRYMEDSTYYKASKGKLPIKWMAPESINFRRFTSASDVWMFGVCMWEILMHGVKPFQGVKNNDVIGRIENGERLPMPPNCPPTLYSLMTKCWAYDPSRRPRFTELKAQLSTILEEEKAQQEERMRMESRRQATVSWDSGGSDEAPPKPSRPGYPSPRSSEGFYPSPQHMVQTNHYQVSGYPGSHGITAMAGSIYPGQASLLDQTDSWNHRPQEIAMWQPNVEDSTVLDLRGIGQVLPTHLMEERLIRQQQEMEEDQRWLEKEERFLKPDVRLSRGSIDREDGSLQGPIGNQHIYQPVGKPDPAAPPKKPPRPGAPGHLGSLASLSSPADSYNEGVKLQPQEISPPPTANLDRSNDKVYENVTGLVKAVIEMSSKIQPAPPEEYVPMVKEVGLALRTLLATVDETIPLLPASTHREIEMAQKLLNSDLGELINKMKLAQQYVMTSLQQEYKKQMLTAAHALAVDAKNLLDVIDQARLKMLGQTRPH
The subject of assay [4] is Fibrinogen (Alexa647-labelled). The assay is described as follows: Alexa647-fibrinogen binding to printed small molecules – biochemical, small-molecule microarray, 635/667 nm fluorescence, artefact control for SMM control-protein annotation, profiling panel (AID 1131).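 Note: z-score merges 667 nm fluorescence with per-spot signal-to-noise over triplicate slides.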 As to conditions: fibrinogen-A647 binding fluorescence, higher = more signal.
Assay [5] concerns the target Follistatin (Homo sapiens) (UniProt P19883). The assay is described as follows: FST protein binding to printed compounds – biochemical, small-molecule microarray, 635/667 nm fluorescence, primary screen (AID 1132). The settings on record: 635 nm fluorescence, higher = more signal.
Assay [6] addresses Fibroblast growth factor 2 (Homo sapiens) (UniProt P09038). Description: basic fibroblast growth factor binding to printed compounds – biochemical, small-molecule microarray, 635/667 nm fluorescence, primary screen (AID 1133). As to conditions: FGF2, fluorescence 635/667, higher = more signal.
Assay [7] can be described thus: JC-1 mitochondrial potential readout, lung cancer cells – cell-based, A549, JC-1 fluorescence, basal, 24 h, 100 nL, profiling panel (AID 1138).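 Note: A549 lung adenocarcinoma cells under basal conditions with no added stimulus; test concentration not given here.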 As to conditions: higher = more signal.
A further assay relates to Lefty1. Description: Lefty1 protein binding to printed compounds – biochemical, small-molecule microarray, 635/667 nm fluorescence, primary screen (AID 1139). As to conditions: fluorescence 635/667, higher = more signal.
Assay [8] deals with wheat germ agglutinin (Triticum aestivum), Alexa647-labelled. Description: Alexa647-WGA lectin binding to printed small molecules – biochemical, small-molecule microarray, 635/667 nm fluorescence, artefact control for SMM control-protein annotation, profiling panel (AID 1140).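 Note: score merges 667 nm feature emission with signal to noise over triplicate slides.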 As to conditions: WGA-A647 binding, 635 nm fluorescence, higher = more signal.
Assay [9] addresses Luciferin 4-monooxygenase (Photinus pyralis) (UniProt P08659). The assay is described as follows: inhibition of purified Photinus pyralis luciferase – biochemical, luminescence, purified enzyme, 2006 set, primary screen (AID 1141).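 Note: cell-free assay with purified firefly luciferase at 100 ng per well in PBS; test concentration not given here.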 As to conditions: purified firefly luciferase, SteadyGlo luminescence, 30 min; higher = more signal, called active from +8 up or from −8 down.
The test system of assay [10] is Wnt5a (protein binding on small-molecule microarray). Description: small molecules binding Wnt5a protein – biophysical, small-molecule microarray, 635/667 nm fluorescence, primary screen (AID 1142).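 Note: fluorescence read at 667 nm with signal to noise per printed feature.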 As to conditions: 635 nm fluorescence, higher = more signal.
Assay [11] can be described thus: ATP-based viability of Huh7 replicon cells – cell-based, CellTiter-Glo luminescence, basal, 48 h, cytotoxicity control for HCV replication inhibitor project, primary screen (AID 1143).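 Note: Huh7 hepatoma cells carrying a hepatitis C replication reporter with no stimulus; test concentration not given here.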 As to conditions: higher = more signal, called active from +8 up or from −8 down.
The nature of assay [12]: Pseudomonas biofilm growth suppression – PAO1 strain, BacTiter-Glo luminescence, LB-PBS, primary screen (AID 1144). As to conditions: P. aeruginosa PAO1 biofilm, 12 h, higher = more signal.
The nature of assay [13]: basal CRE-LacZ reporter activity in PC12 – cell-based, unstimulated, primary screen (AID 1145). As to conditions: no forskolin, luminescence, 4.5 h, higher = more signal, called active from +8 up or from −8 down.
The nature of assay [14]: forskolin-driven CRE-LacZ activity in PC12 – cell-based, CRE-LacZ reporter, forskolin-stimulated, primary screen (AID 1146).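 Note: PC12 cells with 6xCRE LacZ reporter stimulated by forskolin 10 µM; beta-galactosidase reporter signal reflecting CREB driven transcription.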 As to conditions: luminescence, 4.5 h, higher = more signal, called active from +8 up or from −8 down.
Assay [15] deals with Streptavidin (Streptomyces avidinii) (UniProt P22629). Description: compounds binding control protein streptavidin – biophysical, small-molecule microarray, 635/667 nm fluorescence, artefact control for SMM compound annotation, primary screen (AID 1147).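 Note: signal reflects streptavidin binding to arrayed compounds as a control protein.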 The settings on record: higher = more signal.
Sequence of Streptavidin (Streptomyces avidinii) (P22629 whole entry, looked up): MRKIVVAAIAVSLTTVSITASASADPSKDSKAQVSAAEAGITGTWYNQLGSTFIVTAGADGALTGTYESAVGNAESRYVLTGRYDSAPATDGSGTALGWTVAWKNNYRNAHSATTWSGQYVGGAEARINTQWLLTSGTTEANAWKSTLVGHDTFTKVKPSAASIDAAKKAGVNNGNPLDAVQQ
Assay [16] is described as follows: probe aInhba binding on compound microarray – biochemical, small-molecule microarray, 635/667 nm fluorescence, primary screen (AID 1148).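 Note: score merges 667nm spot fluorescence with signal-to-noise for antibody binding to printed compounds.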 As to conditions: higher = more signal.
Assay [17] addresses Torsin-1A (Homo sapiens) (UniProt O14656). The assay is described as follows: TOR1A wild-type binding on microarray – cell lysate, small-molecule microarray, lysate, 635/667 nm, primary screen (AID 1149). As to conditions: COS7 hTOR1A-WT lysate, 635 nm fluorescence, higher = more signal.
Assay [18] shares this target. The assay is described as follows: torsin A mutant lysate binding on microarrays – cell lysate, small-molecule microarray, COS7 lysate, 635/667 nm fluorescence, primary screen (AID 1150).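 Note: score pools 667 nm emission and signal to noise measuring lysate protein binding.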 The settings on record: COS7 hTOR1A mutant lysate, 635 nm fluorescence, higher = more signal.
Assay [19] has as its system Sonic hedgehog protein (Shh). Description: Sonic hedgehog microarray binding compounds – biochemical, small-molecule microarray, 635/667 nm fluorescence, primary screen (AID 1151).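 Note: Shh protein binding to compounds spotted on small-molecule microarray slides; score combines spot fluorescence intensity with signal-to-noise across triplicate slides.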 As to conditions: 635 nm fluorescence, higher = more signal.

Sequence of Follistatin (Homo sapiens) (P19883 whole entry, looked up): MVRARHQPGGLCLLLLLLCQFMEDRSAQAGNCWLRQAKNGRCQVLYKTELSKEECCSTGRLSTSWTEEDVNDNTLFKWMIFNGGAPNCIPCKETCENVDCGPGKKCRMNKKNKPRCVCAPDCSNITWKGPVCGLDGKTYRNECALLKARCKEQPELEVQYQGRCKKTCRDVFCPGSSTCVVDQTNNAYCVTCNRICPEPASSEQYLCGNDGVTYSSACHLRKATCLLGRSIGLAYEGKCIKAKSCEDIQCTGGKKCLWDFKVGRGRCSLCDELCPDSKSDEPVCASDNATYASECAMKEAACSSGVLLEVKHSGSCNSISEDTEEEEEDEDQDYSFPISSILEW
Sequence of Luciferin 4-monooxygenase (Photinus pyralis) (P08659 whole entry, looked up): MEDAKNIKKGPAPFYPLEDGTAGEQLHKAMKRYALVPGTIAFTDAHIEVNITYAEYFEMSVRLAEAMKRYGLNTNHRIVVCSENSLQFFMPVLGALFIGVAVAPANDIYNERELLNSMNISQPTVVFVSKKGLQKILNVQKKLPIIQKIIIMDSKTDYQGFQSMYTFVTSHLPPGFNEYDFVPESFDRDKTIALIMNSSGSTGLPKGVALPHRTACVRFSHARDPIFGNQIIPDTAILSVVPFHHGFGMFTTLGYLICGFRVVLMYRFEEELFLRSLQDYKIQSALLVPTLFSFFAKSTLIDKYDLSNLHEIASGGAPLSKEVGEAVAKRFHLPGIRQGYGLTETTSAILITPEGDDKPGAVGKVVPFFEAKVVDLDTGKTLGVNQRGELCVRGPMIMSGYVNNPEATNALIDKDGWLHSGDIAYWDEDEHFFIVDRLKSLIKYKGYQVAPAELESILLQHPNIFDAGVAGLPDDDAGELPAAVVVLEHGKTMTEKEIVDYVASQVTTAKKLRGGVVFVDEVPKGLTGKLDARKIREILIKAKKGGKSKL
Sequence of Torsin-1A (Homo sapiens) (O14656 whole entry, looked up): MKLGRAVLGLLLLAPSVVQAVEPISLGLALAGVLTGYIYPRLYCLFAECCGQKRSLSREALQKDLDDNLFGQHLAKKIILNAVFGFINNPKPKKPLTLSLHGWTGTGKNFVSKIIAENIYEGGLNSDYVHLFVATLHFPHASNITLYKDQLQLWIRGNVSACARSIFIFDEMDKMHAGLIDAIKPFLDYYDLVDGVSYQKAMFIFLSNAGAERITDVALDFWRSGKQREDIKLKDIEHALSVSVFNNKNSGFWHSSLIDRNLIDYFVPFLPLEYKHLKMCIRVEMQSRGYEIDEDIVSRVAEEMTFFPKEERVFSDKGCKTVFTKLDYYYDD
Sequence of Fibroblast growth factor 2 (Homo sapiens) (P09038 whole entry, looked up): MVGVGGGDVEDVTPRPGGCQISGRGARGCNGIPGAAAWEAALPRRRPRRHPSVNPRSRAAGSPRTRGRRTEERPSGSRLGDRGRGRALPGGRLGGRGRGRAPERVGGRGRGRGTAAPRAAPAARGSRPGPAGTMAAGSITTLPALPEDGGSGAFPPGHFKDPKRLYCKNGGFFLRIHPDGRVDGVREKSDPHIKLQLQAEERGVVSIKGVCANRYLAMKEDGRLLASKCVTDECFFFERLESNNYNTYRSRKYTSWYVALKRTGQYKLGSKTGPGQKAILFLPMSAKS

As to `O=C1C[C@@H](O)[C@@H](O)[C@@H]2[C@@H]3C(=O)N(C4CCCCC4)C(=O)[C@@H]3CC[C@H]12`, the composite z-score in assay [1] stood at 0.335; in assay [2], 0.949; in [3], 0.329; in assay [4] it was 0.583; in assay [5], 0.525; in assay [6], 0.521. The composite z-score is 0.422 in the assay on Lefty1; 0.103 in assay [8]; 0.0832 in assay [10]; 0.0447 in [15]; -0.128 in assay [16]; 0.296 in the assay with Torsin-1A (Homo sapiens) [17]. Besides, the composite z-score with Torsin-1A (Homo sapiens) [18] was 0.585; in assay [19], -0.0419. Moreover, the z-score in [7] is -0.338; in assay [9], -0.163 (inactive); in assay [11], 0.406 (inactive); in assay [12] it was -0.653 (inactive); in [13], -0.0258 (inactive); in assay [14], -0.444 (inactive).

With `O=C1CCCC2OC12C(O)CCc1ccccc1` (stereo not given), the composite z-score in assay [1] was 0.259; in [2] it was -0.0206; in assay [3], 0.0538; in assay [4], 0.558; in [5] it was 0.321; in assay [6], 0.268. Besides, the composite z-score in the assay on Lefty1 was 0.279; in assay [8], -0.0681; in assay [10] it was 0.154; in assay [15], 0.035; in assay [16] it was -0.214; with Torsin-1A (Homo sapiens) [17], 0.0994. Further, the composite z-score in the assay with Torsin-1A (Homo sapiens) [18] is -0.0582; in [19], 0.174. Moreover, the z-score in assay [7] was 0.112; in [9], -0.443 (inactive); in assay [11], 0.564 (inactive); in assay [12], 0.357 (inactive); in [13], 1.18 (inactive); in [14], 0.0396 (inactive).

`O=C1C[C@@H](O)[C@@H](O)[C@@H]2[C@@H]3C(=O)N(c4cccc(Oc5ccccc5)c4)C(=O)[C@@H]3CC[C@@H]12`: the composite z-score in assay [1] was determined as 0.161; in assay [2], 0.783; in assay [3], 0.35; in assay [4], 0.725; in assay [5], 0.91; in [6], 0.679. Besides, the composite z-score with Lefty1 came to 0.661; in [8], 0.428; in assay [10], 0.111; in assay [15], 0.251; in assay [16], 0.0227; with Torsin-1A (Homo sapiens) [17] it was 0.446. In addition, the composite z-score with Torsin-1A (Homo sapiens) [18] came to 0.463; in assay [19] it was 0.521. In addition, the z-score in assay [7] is 0.844; in assay [9], -0.44 (inactive); in assay [11] it was -0.146 (inactive); in assay [12], 1.27 (inactive); in assay [13], 1.24 (inactive); in assay [14], 0.061 (inactive).

Regarding `COC(=O)[C@@]1(Cc2ccc(F)cc2)[C@@H]2C(=CC(=O)[C@H]2CC(=O)C(=O)N(C)C)CN1C(=O)c1ccccc1`, the composite z-score in assay [1] is 2.36; in assay [2], 1.26; in assay [3], 1.09; in assay [4] it was 0.981; in assay [5], 0.635; in assay [6], -0.54. The composite z-score in the assay on Lefty1 is -0.421; in assay [8], 0.847; in [10], 0.392; in assay [15] it was 1.7; in assay [16], 0.38; with Torsin-1A (Homo sapiens) [17], -0.441. Moreover, the composite z-score with Torsin-1A (Homo sapiens) [18] was 0.283; in assay [19], -0.367. Moreover, the z-score in assay [7] is 0.589; in assay [9] it was 1.24 (inactive); in assay [11] it was -3.59 (inactive); in assay [12], 0.504 (inactive); in [13], -0.179 (inactive); in assay [14], -0.196 (inactive).

Turning to `CC(C)CON=C1C[C@@H](O)[C@@H](O)[C@@H]2[C@@H]3C(=O)N(C[C@@H]4CCCO4)C(=O)[C@@H]3CC[C@H]12`, the composite z-score amounted to 0.361 in [1]; 0.625 in [2]; 0.0201 in assay [3]; 0.286 in [4]; 0.268 in assay [5]; 0.911 in assay [6]. Besides, the composite z-score in the assay on Lefty1 is 0.541; in assay [8] it was 0.0098; in [10] it was -0.0313; in [15], -0.23; in assay [16] it was -0.128; with Torsin-1A (Homo sapiens) [17], 0.0672. Further, the composite z-score with Torsin-1A (Homo sapiens) [18] was determined as 1.49; in assay [19], 0.819. Also, the z-score in assay [7] is -0.786; in assay [9] it was 1.01 (inactive); in assay [11], -1.36 (inactive); in assay [12], 1.34 (inactive); in assay [13], -1.02 (inactive); in assay [14], -0.296 (inactive).
